Results on eleven compounds are retold here after PubChem BioAssay (NCI).

Some test systems named below: SK-MEL-2 melanoma; EKVX NSCLC; SN12C renal; UO-31 renal; TK-10 renal; ACHN renal; CAKI-1 renal; A498 renal; CCRF-CEM leukemia; MOLT-4 leukemia.
What all share (experiment): NCI-60 one-dose screen, 48 h (100 = growth as untreated, 0 = no growth, -100 = all killed)
Conditions in all cases: 10 µM unless noted

About 83,000 compounds went through this panel and 20% of them were active in at least one assay; those are over-represented in the sample as a whole.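 Cell lines were cultured in 96-well plates, exposed to a single compound concentration, and assessed for percent growth 48 hours later.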 A number with no mark means an inactive call. The source made the active and inactive calls. How the source made its calls: active means growth percent below 10; inactive means the rest.

Turning to `Cc1cc2nc3c4cc(N)ccc4n(CCN(C)C)c3nc2cc1C`, the growth in the assay on SK-MEL-2 melanoma is 17.6%; with EKVX NSCLC, 16.8%; in the assay with SN12C renal it was 8.2% (active); in the assay on UO-31 renal it was -6.21% (active); in the assay with TK-10 renal, 41.3%; with ACHN renal, -9.44% (active). In addition, the growth in the assay on CAKI-1 renal was -3% (active); with A498 renal, 46.3%; in the assay with CCRF-CEM leukemia, 23.8%; with MOLT-4 leukemia, 3.65% (active).
For `Cc1ccc(-c2nn(Cc3cn(-c4cc(C)nc5ccccc45)nn3)c3ncnc(N)c23)cc1`, the growth was 76.2% with SK-MEL-2 melanoma; 57.3% in the assay on EKVX NSCLC; 31.1% in the assay on SN12C renal; 17.6% with UO-31 renal; 31.8% in the assay with TK-10 renal; 31.9% in the assay with ACHN renal. For the same compound, the growth in the assay on CAKI-1 renal is 20.8%; in the assay on A498 renal, -2.48% (active); with CCRF-CEM leukemia it was 63.1%; in the assay on MOLT-4 leukemia, 49.9%.
As to `N#Cc1c(-c2ccc(O)cc2)c2c(N)nn(-c3ccccc3)c2[nH]c1=O`, the growth with SK-MEL-2 melanoma is 103%; in the assay with EKVX NSCLC, 101%; in the assay on SN12C renal it was 104%; in the assay on UO-31 renal it was 71.8%; in the assay on TK-10 renal, 137%; with ACHN renal, 100%. Besides, the growth in the assay on CAKI-1 renal is 97.1%; in the assay with A498 renal it was 108%; with CCRF-CEM leukemia it was 110%; in the assay on MOLT-4 leukemia it was 98.1%.
In the case of `COc1ccc(-c2nc(SCC(=O)Nc3ccc(C(C)=O)cc3)[nH]c(=O)c2C#N)cc1`, the growth in the assay on SK-MEL-2 melanoma was 104%; in the assay on EKVX NSCLC, 102%; in the assay on SN12C renal it was 94.5%; in the assay with UO-31 renal it was 105%; with TK-10 renal, 98.4%; in the assay with ACHN renal, 101%. The growth is 96.2% in the assay on CAKI-1 renal, 98.1% in the assay on A498 renal, 109% in the assay on CCRF-CEM leukemia and 103% in the assay with MOLT-4 leukemia.
For `O=C(/C=C/c1ccc2ccccc2c1)Nc1ncc(Cc2ccccc2)s1`, the growth is 98.1% in the assay with SK-MEL-2 melanoma; 71.4% in the assay on EKVX NSCLC; 43.9% in the assay with SN12C renal; 43.5% in the assay with UO-31 renal; 22.6% with TK-10 renal; 6.83% (active) with ACHN renal. In addition, the growth with CAKI-1 renal is 45.1%; in the assay on A498 renal, 86.2%; in the assay on CCRF-CEM leukemia it was 49.2%; with MOLT-4 leukemia, 65.8%.
Consider `CC1(C)NC2=C(C(Nc3cccnc3)N1)C(c1ccc([N+](=O)[O-])cc1)C(C(=O)c1ccc(N=[N+]=[N-])cc1)O2` (stereo not given), for which the growth in the assay on SK-MEL-2 melanoma is 107%; in the assay on EKVX NSCLC, 99.8%; in the assay with SN12C renal, 101%; in the assay with UO-31 renal, 88.3%; in the assay with TK-10 renal, 97.1%; with ACHN renal it was 102%. The growth was 102% with CAKI-1 renal, 108% with A498 renal, 98.8% with CCRF-CEM leukemia and 102% with MOLT-4 leukemia.
`O=C(/C(=C(\C(=O)c1ccccc1)c1ccccc1)c1ccccc1)c1ccccc1`: the growth in the assay on SK-MEL-2 melanoma was 81.5%; with EKVX NSCLC, 40.5%; in the assay with SN12C renal it was 62.5%; in the assay on UO-31 renal, 63.3%; in the assay on TK-10 renal, 86.8%; in the assay on ACHN renal, 39.5%. The growth in the assay with CAKI-1 renal was 57.8%; in the assay on A498 renal, 79.9%; in the assay with CCRF-CEM leukemia it was 16.2%; with MOLT-4 leukemia it was -7.63% (active).
As for `C#CCN=C[C@]12CC[C@@H](C(=C)C)[C@@H]1[C@H]1CC[C@@H]3[C@@]4(C)CCC(=O)C(C)(C)[C@@H]4CC[C@@]3(C)[C@]1(C)CC2`, the growth with SK-MEL-2 melanoma was 91.7%; with EKVX NSCLC, 68.3%; in the assay on SN12C renal, 55.1%; in the assay with UO-31 renal, -78.2% (active); in the assay on TK-10 renal, 104%; with ACHN renal, 75.7%. In addition, the growth in the assay on CAKI-1 renal was 45%; in the assay on A498 renal it was 91.9%; with CCRF-CEM leukemia, 61.3%; in the assay with MOLT-4 leukemia, 42.6%.
As for `C=C(C)[C@@H]1CC[C@]2(C(=O)NNC(=O)c3cccnc3)CC[C@]3(C)[C@H](CC[C@@H]4[C@@]5(C)CCCNC(C)(C)[C@@H]5CC[C@]43C)[C@@H]12`, the growth was 100% in the assay with SK-MEL-2 melanoma; 94.3% with EKVX NSCLC; 83.7% in the assay with SN12C renal; 64% in the assay with UO-31 renal; 158% in the assay with TK-10 renal; 98.1% in the assay on ACHN renal. The growth is 76% in the assay with CAKI-1 renal, 88.1% in the assay with A498 renal, 65.6% in the assay with CCRF-CEM leukemia and 40.1% in the assay with MOLT-4 leukemia.
As to `Cc1ccc(S(=O)(=O)Nc2ccc(-c3cc(-c4cccc(F)c4)c(C#N)c(N)n3)cc2)cc1`, the growth with SK-MEL-2 melanoma was 17.1%; in the assay on EKVX NSCLC, 51.6%; in the assay on SN12C renal, 11.5%; in the assay on UO-31 renal it was -88.2% (active); in the assay with TK-10 renal, -70.8% (active); with ACHN renal it was -71.9% (active). The growth was 10.9% in the assay with CAKI-1 renal, 68.1% with A498 renal, 7.69% (active) in the assay on CCRF-CEM leukemia and 9.77% (active) in the assay with MOLT-4 leukemia.
With `Cn1c(=O)c2c(nc(N3CCCC3)n2C)n(C)c1=O`, the growth is 97.4% with SK-MEL-2 melanoma; 98.9% with EKVX NSCLC; 102% with SN12C renal; 93.8% with UO-31 renal; 85.3% with TK-10 renal; 106% in the assay on ACHN renal. Moreover, the growth with CAKI-1 renal is 93.8%; in the assay with A498 renal, 81.9%; with CCRF-CEM leukemia, 105%; in the assay with MOLT-4 leukemia, 95.1%.
